Source: PubChem
Shiga inhibitor: blocks Shiga toxin action in Vero cells; 290,000 tested, 9.2% active; inhibition, % at 38.7 µM; Vero cells, Shiga toxin protein synthesis inhibition reporter; in the data active = inhibition mostly above about 28%, no sharp cut-off; inactive = mostly below about 43%
Pf growth 48h: P. falciparum growth inhibition at 48 hours (one generation). P. falciparum luciferase growth in erythrocytes, 48 h. Potency, µM (series often up to 28.7 µM), actives largely listed as inhibitors. 310,000 tested, 5.9% active
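Erythrocytes infected with P. falciparum carrying an integrated firefly luciferase reporter (2% hematocrit, 0.1% parasitemia final) were exposed to compounds in RPMI 1640 with 0.5% Albumax at 37 C, 5% CO2. Growth inhibition was scored as reduced luminescence.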
Cycloheximide cs: affects cycloheximide protein synthesis inhibition readout, counter-screen; cell reporter, cycloheximide protein synthesis inhibition counterscreen; max response, %; 300,000 tested, 12% active; AID 2314; in the data active = max response mostly above about 13%, no sharp cut-off; inactive = mostly below about 14%; also: read at 38.3 µM for the half of the compounds with a filed dose
Pf growth 96h: P. falciparum growth inhibition at 96 hours; 320,000 tested, 6.9% active; Potency, µM (highest dose often 28.7 µM), usual class: inhibitors; AID 504834; P. falciparum luciferase reporter growth, 96 h
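Plates of compound plus infected erythrocytes (2% hematocrit, 0.05% parasitemia final) incubate 96 hours, 37 C, 5% CO2. Detection reagent added; reduced luminescence from the parasites' luciferase reporter flags inhibition.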
Each line names hits and unclear results; the compound was inactive in the other large screens. Most compounds without a hit are left out; they make up all but 21% or so of the library. Unless noted, calls follow the shape of the dose curve; as a rule, active = well fitted inhibition curve with a large enough effect; inconclusive = small, poorly fitted or top-dose-only effect, or another doubt; inactive = no such curve, though single readings can be large or run the other way.

COc1ccccc1CNS(=O)(=O)CCNC(=O)c1ccccc1	none (no result: Shiga inhibitor, Cycloheximide cs)
O=C(O)COc1ccc(/C=C/c2nc3ccc([N+](=O)[O-])cc3s2)cc1	none
CCCCOC(=O)Nc1nnc(CC)s1	Shiga inhibitor 56.0, Cycloheximide cs 43.4 (no result: Pf growth 48h)
C=C(C)c1cccc(C(C)(C)NC(=O)Nc2cccnc2)c1	Pf growth 48h inconclusive, Pf growth 96h 4.7µM
COc1ccc2c(c1)C(c1ccccc1OC)CC(=O)O2 (stereo not drawn)	none (no result: Pf growth 48h, Pf growth 96h)
Nc1nnn(CC(=O)N/N=C/c2ccccc2Cl)n1	none
CC(=O)CC(=O)Nc1ccc2ccccc2c1	none
CCNC(=S)NNC(=O)c1c(Cl)c(C)nn1C	none
COc1cc(OC)cc(-c2nc(-c3ccc(Br)cc3)no2)c1	Pf growth 96h inconclusive
Cc1cccc(/C(N)=N/OC(=O)c2ccc(F)cc2)c1	Shiga inhibitor 86, Pf growth 48h inconclusive, Cycloheximide cs 73
NS(=O)(=O)c1cc(C(=O)OCC(=O)c2ccc3c(c2)OCCO3)ccc1Cl	Shiga inhibitor 59.4, Cycloheximide cs 40.4
COc1ccc(-c2csc(NC(=O)c3c(C)noc3C)n2)cc1F	Pf growth 96h inconclusive (no result: Shiga inhibitor, Cycloheximide cs)
CO/C1=C\C(C)=C\[C@@H](C)[C@@H](O)[C@@H](C)C/C(C)=C/C=C/[C@H](OC)[C@@H]([C@@H](C)[C@@H](O)[C@H](C)[C@@]2(O)C[C@@H](O)[C@H](C)C(C(C)C)O2)OC1=O (stereo partly drawn)	none (no result: Pf growth 48h, Pf growth 96h)
CN(CC(=O)Nc1ccc(F)cc1)C(=O)COC(=O)CCN1C(=O)C2CC=CCC2C1=O (stereo not drawn)	none
CCN(CC(=O)NCc1ccc(Cl)cc1)C(=O)COc1cccc(Cl)c1	Pf growth 96h inconclusive (no result: Shiga inhibitor, Cycloheximide cs)
CNc1nn(-c2cccc(Cl)c2)nc1N	Shiga inhibitor 90, Cycloheximide cs 47
COCCNC(=O)c1cn(C)c2ccc(S(=O)(=O)N3CCCC3)cc2c1=O	none
COCCNC(=O)c1cccc(OC2CCN(Cc3ccccc3C)CC2)c1	Pf growth 96h 1.47µM
O=C(COC(=O)C1CC(=O)N(CCc2ccccc2)C1)c1ccc[nH]1 (stereo not drawn)	none (no result: Shiga inhibitor, Cycloheximide cs)
O=C(Nc1cccnc1Cl)c1cc(-c2ccc(Br)cc2)on1	none
Cc1ccc2c(c1)N(CC(=O)NCCCN1CC(C)CC(C)C1)C(=O)c1cccnc1O2 (stereo not drawn)	none
O=c1cc(-c2ccc(O)c(O)c2)oc2cc(O)cc(O)c12	Shiga inhibitor 67.3, Cycloheximide cs 56.3
O=C(NCCc1csc(-c2ccccc2)n1)c1cccs1	Cycloheximide cs 13.1
FC(F)(F)c1ccc(-c2csc(-c3ccno3)n2)cc1	Shiga inhibitor 84, Cycloheximide cs 39
Cc1ccc(N(CC(=O)NC2CCCC2)C(=O)c2nsc(Cl)c2Cl)cc1	Shiga inhibitor 29, Cycloheximide cs 30, Pf growth 96h inconclusive
CC(C)(C)c1ccc(C(=O)O)c(C(=O)c2ccccc2)c1	none
Cc1cc(=O)oc2cc(NC(=O)CCOc3ccccc3)ccc12	Shiga inhibitor 32, Cycloheximide cs 19
O=C(NCCCn1ccnc1)/C(=C\c1ccc(Br)cc1)NC(=O)c1ccccc1	Pf growth 96h inconclusive
O=C(OCc1cccc(Cl)c1)c1cc(S(=O)(=O)N2CCCCC2)ccc1N1CCOCC1	Pf growth 48h inconclusive, Pf growth 96h 13µM
CC(=O)Nc1c(-c2cc(=O)oc3cc(C)ccc23)oc2ccccc12	Pf growth 48h inconclusive, Pf growth 96h inconclusive
COCC(C)n1c(COc2ccccc2F)nnc1SCC(=O)Nc1oc(C)c2c(C)n[nH]c(=O)c12 (stereo not drawn)	none (no result: Shiga inhibitor, Cycloheximide cs)
O=S(=O)(c1cccs1)N1CCCc2cccc(O)c21	Shiga inhibitor 80.4, Cycloheximide cs 53.6 (no result: Pf growth 48h)
O=C(NCCO)C(O)C(O)C(=O)NCCO (stereo not drawn)	none
O=C(COC(=O)c1n[nH]c2ccccc12)Nc1ccccc1	Shiga inhibitor 57, Cycloheximide cs 39
CN(c1ccccc1C(=O)NCc1ccccc1Cl)S(=O)(=O)c1ccccc1	Pf growth 96h inconclusive (no result: Shiga inhibitor)
Cc1ccsc1/C=N/NC(=O)c1ccc([N+](=O)[O-])cc1	Cycloheximide cs 24
C/C(CC1CC2=C(CC1(C)C)C(C)(C)CCC2)=N\NC(N)=S (stereo not drawn)	Pf growth 96h 1.04µM (no result: Pf growth 48h)
Cc1cc(C)cc(NC(=O)c2ccc3c(c2)CCN3S(C)(=O)=O)c1	none
Cc1ccc(/C=N/OC(=O)c2nn(C)cc2Cl)cc1	Shiga inhibitor 89.1, Cycloheximide cs 55.2
CCOc1ccc(C(=O)NCC(=O)OCc2ccc(F)cc2Cl)cc1	none
COc1ccc(N(C(=O)c2snc(C(N)=O)c2N)C(CC(C)C)C(=O)NCC2CCCO2)cc1 (stereo not drawn)	Pf growth 48h inconclusive
O=C(CCc1nnc(-c2ccsc2)o1)NCc1ccccc1OC(F)(F)F	Cycloheximide cs 10, Pf growth 96h inconclusive
COC(=O)Cn1c(CN(Cc2ccccc2)Cc2ccccc2)nc2c1c(=O)[nH]c(=O)n2C	Pf growth 48h inconclusive, Pf growth 96h inconclusive
CN1C(=O)C(=O)/C(=C(/O)c2ccc(Br)cc2)C1c1ccc(F)cc1 (stereo not drawn)	none
Cc1nc(Nc2ccccc2)sc1C(=O)c1ccccc1	Shiga inhibitor 58.3, Cycloheximide cs 46.9, Pf growth 96h inconclusive
COc1ccc2cc(C(=O)Nc3ccc(S(N)(=O)=O)cc3)sc(=O)c2c1OC	none
O=C(CCl)N(CCc1ccccc1)CCc1ccccc1	Pf growth 48h 12µM, Pf growth 96h inconclusive
CCOC(=O)Cn1ccc(NC(=O)c2ccc(F)cc2)n1	Pf growth 96h inconclusive
COC(=O)Cn1c(O)c(N=NC(=O)CNC(=O)c2ccncc2)c2ccccc21	none
COc1ccc(/C(C)=N/Nc2ccc(F)cc2F)c(O)c1	Shiga inhibitor 74, Cycloheximide cs 42
CCC(C)(C)NC(=O)c1ccc2c(c1)OCCO2	Cycloheximide cs 16
CS(=O)(=O)c1cccc(S(=O)(=O)N2CCCCCC2)c1	none
Cc1cccnc1NC(=O)Cn1nc(-c2ccccc2)oc1=S	Shiga inhibitor 89.3, Cycloheximide cs 40.4
C=NC(C(=O)NC1C(=O)N2C1SC(C)(C)C2C(=O)O)c1ccccc1 (stereo not drawn)	none (no result: Shiga inhibitor, Cycloheximide cs)
CC(=O)Nc1c(O)c2ccccc2[nH]c1=O	Pf growth 96h inconclusive
Cc1ccc(CSCC(=O)Nc2ccccc2F)cc1	Shiga inhibitor 68, Cycloheximide cs 25
CC(OC(=O)CNS(=O)(=O)c1ccc(C#N)cc1)C(=O)Nc1cccc(C#N)c1 (stereo not drawn)	none (no result: Shiga inhibitor, Cycloheximide cs)
Cc1ccc(N(CC(=O)NC2CCCCC2)C(=O)CCCC(=O)Nc2ccccn2)cc1	none
COCCNC(=O)CN(C(=O)c1ccc(N2CCCC2)nc1)c1ccc(Cl)cc1	Pf growth 96h inconclusive
Cc1ccc(S(=O)(=O)c2cnc(-c3ccccc3)nc2N2CCCCC2)cc1	Pf growth 48h 13µM
COC(=O)CCCN1C(=O)c2cccc3cccc(c23)C1=O	Cycloheximide cs 24, Pf growth 96h inconclusive
CN(C)S(=O)(=O)N1CCN(CC(=O)Nc2ccc(Br)cc2)CC1	Pf growth 96h 5.2µM (no result: Shiga inhibitor)
Cc1ccc(CSc2n[nH]c(N)n2)cc1	Cycloheximide cs 22
COc1ccc(NC(=O)c2ccc(NC3=NC4CS(=O)(=O)CC4S3)cc2)cc1 (stereo not drawn)	Pf growth 96h 10µM
N#Cc1cc(C#N)c(N2CCN(c3ccccn3)CC2)nc1N	Shiga inhibitor 60.3, Cycloheximide cs 44.4
O=C(O)c1ccc(-c2nnc(-c3ccccc3)o2)cc1	Shiga inhibitor 42, Cycloheximide cs 27 (no result: Pf growth 48h)
CCCn1c(CC)nc([N+](=O)[O-])c1Sc1ccc(C)cc1	Pf growth 48h inconclusive, Pf growth 96h 10.4µM
CCCCn1c(NS(=O)(=O)c2ccc(C)cc2)c(S(=O)(=O)c2ccccc2)c2nc3ccccc3nc21	Pf growth 48h inconclusive, Pf growth 96h 4.1µM
NNC(=S)NC1CCCCCCCCCCC1	Pf growth 48h inconclusive, Pf growth 96h 10.4µM
